# TEAD-YAP inh: TEAD-YAP interaction inhibition, primary screen, TEAD-YAP interaction inhibitor project, luminescence, HEK-TIYL cells | inhibition, % at 9.12 µM | 640,000 tested, 1.4% active | TEAD-Gal4/YAP UAS-luciferase luminescence | AID 1259422, 2018; in the data active = inhibition above about 32%;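 note: 0% = median of test compound wells and 100% = reference inhibitor wells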
# MITF inh: MITF inhibitors, primary screen, biochemical, AlphaScreen, human | Microphthalmia-associated transcription factor (Homo sapiens), O75030 | AlphaScreen MITF homodimerization, bead proximity signal | inhibition, % at 2.6 µM | 650,000 tested, 0.91% active | AID 1259374, 2018; in the data active = inhibition above about 50%;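 note: 0% = vehicle wells with protein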
# FBW7 act: FBW7 E3 ligase activators, primary screen, biochemical, AlphaScreen, human | AlphaScreen FBW7–phospho-cyclin E peptide binding, activator screen | normalized activity (activation), % at 26.1 µM | 650,000 tested, 0.13% active | F-box/WD repeat-containing protein 7 (Homo sapiens), Q969H0; in the data active = normalized activity above about 1.9%;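 note: purified mutant Fbw7 with reduced substrate affinity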
# Target sequence (Q969H0 whole entry, looked up): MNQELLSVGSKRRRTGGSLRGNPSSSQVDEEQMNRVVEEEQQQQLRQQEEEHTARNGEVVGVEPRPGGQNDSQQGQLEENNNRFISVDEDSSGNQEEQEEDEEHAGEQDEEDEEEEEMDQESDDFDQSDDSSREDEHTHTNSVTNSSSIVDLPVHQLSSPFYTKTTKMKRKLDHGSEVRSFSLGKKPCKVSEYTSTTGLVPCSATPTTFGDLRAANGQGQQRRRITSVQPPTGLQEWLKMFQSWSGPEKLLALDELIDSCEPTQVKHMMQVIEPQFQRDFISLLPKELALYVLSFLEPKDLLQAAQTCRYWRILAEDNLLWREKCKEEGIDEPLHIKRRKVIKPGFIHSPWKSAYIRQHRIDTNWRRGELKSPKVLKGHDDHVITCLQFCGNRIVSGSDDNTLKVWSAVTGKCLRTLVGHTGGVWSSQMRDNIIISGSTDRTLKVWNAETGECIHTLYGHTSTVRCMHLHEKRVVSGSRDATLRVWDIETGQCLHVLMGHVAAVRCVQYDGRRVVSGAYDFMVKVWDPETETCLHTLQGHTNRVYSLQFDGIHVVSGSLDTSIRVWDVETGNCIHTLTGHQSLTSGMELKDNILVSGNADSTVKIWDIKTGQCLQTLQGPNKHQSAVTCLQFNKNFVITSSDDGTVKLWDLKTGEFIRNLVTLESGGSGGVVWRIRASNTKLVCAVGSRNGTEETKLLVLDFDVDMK
# GPR151 activ: activators of human GPR151, primary screen, cell-based, PathHunter beta-arrestin, luminescence | AID 1508602, 2020 | PathHunter beta-arrestin GPR151 cells | activation, % at 11.2 µM | 650,000 tested, 1% active | G-protein coupled receptor 151 (Homo sapiens), Q8TDV0; in the data active = activation above about 4.9%;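 note: 0% = median of compound wells and 100% = cells with positive control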
# * hit, by the source's call; . = no result given. Shown are actives, neighbours in structure and some others; about 3.5% of the full set was active somewhere.
SMILES,TEAD-YAP inh,MITF inh,FBW7 act,GPR151 activ
CCOc1cc([N+](=O)[O-])cc(/C=N/NC(=O)c2cc(C(C)(C)C)[nH]n2)c1O,25.2,66.4*,-0.1,0.5
Cn1c(=O)oc2cc(S(=O)(=O)Nc3ccc(Br)cc3)ccc21,4.5,14.5,0.1,1.0
O=C(COc1cccc(Br)c1)Nc1cccnc1,-12.0,-2.5,-0.1,-1.0
Fc1ccc(-c2cc(NCCCN3CCOCC3)nc(-c3ccccn3)n2)cc1,9.8,-13.3,-0.7,-1.2
C=CCNCCOc1ccc(Br)cc1C,-13.0,6.5,0.1,-1.1
COc1ccc(N2C(=O)C3CCCN3C2c2cc(OC)ccc2OC)cc1 (centres undefined),9.4,18.3,0.8,0.2
CN(C)/C=N/C1=C(C#N)C(c2ccc3c(c2)OCO3)c2ccc3ccccc3c2O1 (centres undefined),44.7*,-7.2,0.0,0.9
CCCCC[C@H](O)/C=C/[C@H]1[C@H](O)CC(=O)[C@@H]1CCCCC(=O)O,.,12.4,.,-3.2
Cc1ccccc1CN1CCN2C(=O)[C@H](C(C)C)NC(=O)[C@H]2C1,1.8,19.1,0.5,-1.2
COC(=O)c1c(C)oc2ccc(NS(=O)(=O)c3ccc(OC)cc3)cc12,72.4*,-22.1,-0.1,-0.4
COc1ccccc1-c1nc(Cn2cnc3cc(C)c(C)cc32)no1,32.7*,-2.8,0.7,2.6
Nc1ccc(S(=O)(=O)O)c2cccc(O)c12,11.6,70.9*,-1.2,-0.3
CN(C)c1ccc(CN2CCC(C(N)=O)CC2)cc1,-16.2,75.9*,-0.2,-0.2
CCCc1cc(=O)[nH]c2nnc(SCc3ccc(Cl)cc3)n12,2.4,1.3,0.0,-1.8
CC(C)n1c(N2CCC(N3CCOCC3)CC2)nc2c(N)ncnc21,13.9,4.4,-0.1,-0.1
Cc1ccc(-c2csc(NC(=O)c3ccccc3C(=O)O)n2)cc1,-6.0,7.2,0.1,0.1
CC(C)NC(=O)CCCCCn1nnc2ccccc2c1=O,1.7,-6.3,0.0,0.5
O=C(COc1ccc(C(F)(F)F)cc1[N+](=O)[O-])Nc1ccc(Cl)cc1,-14.1,-2.0,-0.1,0.2
O=C(NCCC1=CCCCC1)c1cc(S(=O)(=O)N2CCCCC2)ccc1F,3.0,8.6,0.0,1.1
CC1CC(C(O)c2ccccn2)C(=O)C(C(O)c2ccccn2)C1 (centres undefined),40.4*,-4.2,-0.4,-0.9
O=C1CCCN1CCCNc1nc(Nc2ccc3ncccc3c2)nc2c1ncn2-c1ccccc1,72.5*,-9.4,0.0,-1.7
Brc1ccccc1Cn1cnc2ccccc21,10.7,-4.7,-0.1,0.7
COC(=O)c1c(C)oc2ccc(N(C(=O)c3ccc([N+](=O)[O-])cc3)S(=O)(=O)c3ccc(C)cc3)cc12,58.5*,21.4,-0.1,0.0
OCCC1CN(Cc2ccccc2C(F)(F)F)CCN1C1CCCC1 (centres undefined),2.4,0.1,-0.1,1.9
Oc1ccc(Cl)cc1/C=N/Nc1nncc(-c2ccccc2)n1,3.8,-3.6,-0.7,0.7
SMILES,TEAD-YAP inh,MITF inh,FBW7 act,GPR151 activ
CO[C@H]1/C=C/O[C@@]2(C)Oc3c(C)c(O)c4c(O)c(c(/C=N\N5CCN(C)CC5)c(O)c4c3C2=O)NC(=O)/C(C)=C\C=C\C(C)[C@H](O)[C@@H](C)[C@@H](O)[C@@H](C)[C@@H](OC(C)=O)[C@@H]1C (some centres undefined),1.6,-13.9,-0.1,-1.5
COc1ccc2nc(Nc3nc(-c4cccnc4)cs3)sc2c1,3.8,14.3,-0.1,0.0
COc1ccc(-c2nnc(NC(=O)c3ccccc3[N+](=O)[O-])o2)cc1,-14.6,8.1,-0.1,2.2
COc1ccc(CN2Cc3cc(C)ccc3OC(C)C2)cc1O (centres undefined),54.5*,11.2,0.0,-1.1
Clc1ccccc1Nc1ccnc(Nc2ccccc2Cl)c1,18.5,11.7,0.2,-1.0
O=C(NCCn1ncc2c(N3CCN(c4ccccc4)CC3)ncnc21)c1ccccc1F,48.0*,-11.6,0.1,0.0
COc1ccc(CN(C)c2nnnn2-c2ccccc2)c(OC)c1,0.8,-4.9,0.0,1.6
CCOC(=O)N1CCc2c(sc(NC(=O)CC)c2-c2nc3ccccc3s2)C1,10.1,19.1,0.1,-1.4
CCC(=O)Nc1nc(C)c(-c2csc(Nc3ccc(OC)cc3)n2)s1,33.5*,10.6,-0.1,-1.0
Nc1ccc(Cl)c(NC(=O)c2ccc(Cl)cc2Cl)c1,87.4*,0.1,1.0,0.8
COc1cc(NC(=O)c2cccc(Br)c2)ccc1NC(=O)C(C)C,-1.9,11.8,0.6,-2.0
COc1ccc(C2C(C#N)=C(N)N(c3ccc(C)cc3)C3=C2C(=O)CC(C)(C)C3)cc1OC (centres undefined),54.5*,-0.4,0.1,-1.1
Cn1c(SCc2nc(-c3cccs3)no2)nnc1-c1ccco1,4.4,9.2,0.1,2.1
OCCCNc1cc(-c2ccccc2)nc(-c2ccccn2)n1,78.3*,21.9,-0.8,1.1
CCOC(=O)c1ccc(NC(=O)c2ccc(CS(=O)c3ccc(Cl)cc3)o2)cc1 (centres undefined),32.1*,-0.7,-0.1,-0.5
CCOC(=O)N1CC=C2C(C#N)=C(N)C(C#N)(C#N)C(C)C2C1 (centres undefined),67.6*,9.3,0.0,0.6
COc1ccccc1-c1ocnc1C(=O)Nc1ccccc1C(=O)N1CCCC1,6.5,7.0,0.0,0.0
CCn1c2ccccc2c2cc(CN3CCCN(C)CC3)ccc21,-7.5,40.2,-0.2,-0.2
CCOc1cc(/C=C2/SC(=S)N(CCCC(=O)O)C2=O)ccc1O,73.4*,22.9,0.5,-2.1
CCCCC(=O)Nc1cc(C)c(Cl)cc1OC,-3.4,1.1,0.0,2.5
Cc1ccc(CCC(=O)Nc2ncc(Cc3ccccc3Cl)s2)o1,56.4*,-4.5,-0.1,-0.4
Cc1c(NC(=O)c2cccc(F)c2)cccc1-c1nc2cccnc2s1,-3.6,2.9,0.0,0.8
CCCC1=Nc2cc(C(=O)NCCOC)ccc2Sc2ccccc21,51.3*,8.8,-0.1,-0.1
Cc1cccc(N2CCN(c3ncnc4c3cnn4-c3ccccc3)CC2C)c1 (centres undefined),43.1*,14.2,0.7,-0.5
COc1cccc2cc(-c3cn4ccc(C)cc4n3)c(=O)oc12,-69.5,-1.9,-0.1,1.4
COc1ccc(-c2cc3ccc(O)cc3oc2=O)cc1,69.6*,-8.5,1.6,-9.8
Cc1ncn(-c2ccc(Nc3nccc(-c4ccc(C#N)c(N5CCN(C)CC5)c4)n3)cc2)n1,51.0*,-2.1,-0.2,-1.9
COc1ccc(-c2nc(NCc3nc4ccccc4[nH]3)c3ncn(C(C)C)c3n2)cn1,47.7*,11.4,0.3,2.1
COC(=O)c1cc(C(=O)NCCc2ccc(S(N)(=O)=O)cc2)cc([N+](=O)[O-])c1,3.0,12.7,-0.2,-1.3

# Bioassay records (PubChem)
